Source: PubChem
PostGolgi yeast – phenotypic screen on post-Golgi transport, primary screen | post-Golgi transport phenotypic cell assay | inhibition, % at 10 µM | 98,000 compounds, 0.9% hits;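 also: yeast cells grown in 1536-well plates; yeast grown about 18 h at 30C before absorbance read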
Cav3 T inh – Cav3.2 calcium influx blockers – cell-based, Fluo-4 calcium fluorescence, FDSS, MLSMR library, primary screen | Cav3.2-expressing cells; stronger effect = lower value | 100,000 compounds, 4% hits | AID 449739, 2010 | Voltage-dependent T-type calcium channel subunit alpha-1H (Homo sapiens), O95180 | B-score at 10 µM;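 active = single-dose well whose peak fluorescence ratio is a statistical outlier from its plate by either plate-standardised score or position-corrected B-score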
sEH act – soluble epoxide hydrolase activators, primary screen, biochemical, human sEH; Bifunctional epoxide hydrolase 2 (Homo sapiens), P34913; purified human sEH enzymatic activity, activator screen; activation, % at 2 µM; 91,000 compounds, 0.04% hits; in the data active = activation above about 37%
Target sequence (P34913 whole entry, looked up): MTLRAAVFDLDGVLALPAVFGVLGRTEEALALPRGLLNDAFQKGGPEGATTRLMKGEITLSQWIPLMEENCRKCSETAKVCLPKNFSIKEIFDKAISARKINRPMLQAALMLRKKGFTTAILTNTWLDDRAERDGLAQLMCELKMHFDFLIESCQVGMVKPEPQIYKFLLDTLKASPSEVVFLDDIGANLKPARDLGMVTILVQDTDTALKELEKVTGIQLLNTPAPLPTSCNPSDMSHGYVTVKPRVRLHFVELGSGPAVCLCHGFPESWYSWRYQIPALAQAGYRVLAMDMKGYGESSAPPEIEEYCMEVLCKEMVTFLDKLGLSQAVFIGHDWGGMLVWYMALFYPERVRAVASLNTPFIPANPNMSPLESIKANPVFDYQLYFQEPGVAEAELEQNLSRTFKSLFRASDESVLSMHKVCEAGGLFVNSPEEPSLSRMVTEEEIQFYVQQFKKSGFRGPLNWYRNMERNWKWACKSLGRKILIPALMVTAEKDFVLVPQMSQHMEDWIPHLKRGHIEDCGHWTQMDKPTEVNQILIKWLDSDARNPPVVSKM
PostGolgi ctrl – growth inhibition of yeast control strain, primary screen, counter-screen for post-Golgi transport modulator project; 98,000 compounds, 5% hits; inhibition, % at 10 µM; efflux-deficient yeast background strain, growth absorbance A615, 16 h
sEH inh – soluble epoxide hydrolase inhibitors, primary screen, biochemical, human sEH; Bifunctional epoxide hydrolase 2 (Homo sapiens), P34913; recombinant human sEH enzymatic activity assay; inhibition, % at 2 µM; 91,000 compounds, 0.34% hits; AID 707, 2007; in the data active = inhibition above about 80%
Active calls of the source: *; · = no result shown. Hits are enriched below; roughly 7.8% of the tested compounds scored in any of these assays. Rule as the data show it, unless noted: active = inhibition above about 30%; inactive = the rest.

SMILES | PostGolgi yeast | Cav3 T inh | sEH act | PostGolgi ctrl | sEH inh
Cc1ccc(-c2nnn(CC(=O)NC3CCCc4ccccc43)n2)cc1 (centres undefined) | -2 | -2.2 | 0 | -3 | -1
Cc1cc(C)c2c(-n3cccc3)c(C(=O)NNS(=O)(=O)c3ccc(Cl)cc3)sc2n1 | 2 | -5.1* | 2 | 28 | 0
Cc1cccnc1NC(=O)CSc1nnc(Cc2ccccc2)o1 | · | 0.62 | 1 | · | -2
O=C(CSc1nnc(CNC(=O)c2cccs2)o1)Nc1cccc(C(F)(F)F)c1 | -7 | -5.5* | -14 | 10 | 18
CC1CCCC(NC(=O)C2CCCN2S(=O)(=O)c2cccc3nsnc23)C1C (centres undefined) | -1 | 0.34 | 7 | 14 | -10
C/C=C1\COC(C(=O)NCc2ccccc2)(C(F)(F)F)C=C1C=C1CCCCC1 (centres undefined) | · | -4.3* | · | · | ·
CCc1nnc(NC(=O)C2Cc3ccccc3CN2S(=O)(=O)c2ccc(C)cc2)s1 (centres undefined) | 5 | -2.9 | 0 | 41* | 2
O=c1[nH]c2ccc(Cl)cc2c(-c2ccccc2)c1N1CCN(c2ccccn2)CC1 | 31* | -0.36 | · | 82* | ·
O=C(COc1ccc(S(=O)(=O)N2CCOCC2)cc1)Nc1ccc(Cl)c(C(F)(F)F)c1 | -6 | -5.5* | -17 | 11 | 20
COc1ccc(N(CC(=O)Nc2cccc(C(F)(F)F)c2)S(C)(=O)=O)cc1 | · | -3.3* | -11 | · | 12
Cc1cc(C)n(CCn2nc(C)cc2C)n1 | -2 | 0.41 | -6 | 37* | 6
COc1ccc(/C=C/C(=O)c2ccccc2O)cc1CN1CCOCC1 | 19 | 0.7 | -1 | 14 | 2
CC1(C)CCC23CC[C@]4(C)C(OC2=O)(C3C1)[C@H]1O[C@H]1C1[C@@]2(C)CC[C@@H](O)C(C)(C)C2CC[C@]14C (some centres undefined) | · | -1.7 | · | · | ·
CSc1ccc(CNc2ccc(C)cc2)cc1 | 0 | -0.19 | -6 | -1 | 8
CC(C)Oc1snc(Cl)c1C(N)=O | 8 | · | -10 | -10 | 11
CCCCn1c(=O)[nH]c2ccccc21 | -7 | 0.46 | 14 | 5 | -12
Cc1ccc(OCc2nnc(SCC(=O)c3ccccc3)n2-c2ccccc2)cc1 | · | -4.4* | -4 | · | 6
C=C1CCN([C@@H](CC(C)C)C(=O)Nc2nc3ccc(Cl)cc3s2)S(=O)(=O)c2ccccc21 | · | -0.51 | · | · | ·
c1ccc(-c2nc(NCc3ccco3)c3oc4ccccc4c3n2)cc1 | 9 | -1.5 | 0 | 34* | 1
COc1ccccc1NC(=O)c1ccccc1-c1nc(-c2ccccc2OC)no1 | 4 | -2.6 | 0 | 8 | 5
O=C(c1ccco1)N(Cc1ccc([N+](=O)[O-])cc1)c1ccc(Cl)cc1 | -1 | -6.9* | -6 | 40* | 9
Cc1nc2scc(-c3cccs3)c2c(=O)n1-n1cccc1 | 19 | -3 | · | 3 | ·
O=C(CCC(=O)N1CCN(S(=O)(=O)c2ccc(Cl)cc2)CC1)NC1CCCc2ccccc21 (centres undefined) | 14 | -5.2* | -1 | 0 | 5
S=C(NCCSCc1c(Cl)cccc1Cl)Nc1ccccc1 | -5 | -5.8* | -52 | 9 | 52
CCCCCOC(=O)C1=C(C)Nc2nnnn2C1c1ccccc1Cl (centres undefined) | 46* | -0.26 | 8 | 48* | -8
SMILES | PostGolgi yeast | Cav3 T inh | sEH act | PostGolgi ctrl | sEH inh
N/C(=N\OC(=O)C(c1ccccc1)c1ccccc1)c1cccnc1 | -3 | 0.015 | 7 | 39* | -2
FC(F)(F)c1nc(-c2ccncc2)ncc1-c1nnnn1-c1ccccc1 | 2 | 0.45 | -2 | 13 | 3
CCOc1ccc(NC(=O)CSc2nnc(Cc3cccn3C)n2-c2ccc(OC)cc2)cc1 | 5 | -2.8 | -8 | 29 | 9
O=C(O)c1nn2c(c1Br)NC(c1ccccc1)CC2C(F)(F)F (centres undefined) | -4 | 1.5 | · | 32* | ·
CN(c1ccc(C(=O)O)cc1)S(=O)(=O)c1ccccc1 | -3 | -0.4 | · | 8 | ·
CC(C)CN1CCC(=O)N(CCSc2ccc(Br)cc2)CC1 | · | -0.039 | · | · | ·
